Measurements taken from PubChem BioAssay AID2384 (Southern Research Specialized Biocontainment Screening …, 2010).
Screen size: about 2,300 compounds; about 1,100 (48%) were called active. How the calls were made is not given here. The set was probably picked from earlier hits. Some of the results follow. Results with a measured potency or affinity are listed apart.

Experiment: inhibitors in S. typhi counter-screen strain, dose response, counter-screen for PhoP regulon inhibitor project, fluorescence, 4 h (AID 2384)
Conditions: S. typhi GFP reporter counter-screen; series mostly up to 150 µM

Structure (SMILES) | inhibition
COc1ccc(-c2cc(C(=O)Nc3ccc(S(=O)(=O)Nc4onc(C)c4C)cc3)c3ccccc3n2)cc1OC | inactive
CCOc1ccc(N2C(=O)CN(O)C=C3N=c4ccccc4=C32)cc1 | inactive
COc1ccc(-c2nc3cc(NC(=O)Cc4ccc(OC)c(OC)c4)ccc3o2)cc1 | inactive
CC(=O)c1ccc(NC(=O)CN2CCCCCC2)cc1 | inactive
C[N+]1(CC2COC3(CCCCC3)O2)CCCCC1 (stereo unspecified) | inactive
COc1ccc(NC(=O)C2CCCN(C(=O)NC3CCCCC3)C2)cc1OC (stereo unspecified) | inactive
CCn1nnnc1SCC(=O)c1cc(Cl)ccc1OC | inactive
O=c1cc(-c2ccccc2)nc2nc(-c3ccco3)[nH]n12 | inactive
C#CCOCCOCCOCCNc1nc(N2CCN(C(=O)CCCCCCCCCCNC(=O)[C@H]([C@@H](C)CC)n3cc(CCCCCN)nn3)CC2)nc(N2CCN(C(=O)CCCCCCCCCCNC(=O)[C@@H]([C@H](C)O)n3cc(C)nn3)CC2)n1 | inactive
CS(=O)(=O)N1CC(C(=O)NC2CC2)Oc2ccc(Cl)cc21 (stereo unspecified) | inactive
Cc1ccc(SCc2[nH]nc3c2C(c2cccnc2)C(C#N)=C(N)O3)cc1 (stereo unspecified) | inactive
CCOC(=O)C1=C(C)NC(SCC(N)=O)=C(C#N)C1c1ccncc1 (stereo unspecified) | inactive
CN(CC(=O)NCc1ccncc1)S(=O)(=O)c1ccccc1 | inactive
COCCNC(=S)N=Nc1c(O)[nH]c2ccc([N+](=O)[O-])cc12 | inactive
c1ccc2c(c1)nc(N1CCOCC1)c1c3ccccc3[nH]c21 | inactive
Cc1cc(C)c(CSc2ncnc3nc[nH]c23)c(C)c1 | inactive
O=C(c1ccco1)N1CCCN(Cc2nc(-c3ccc4c(c3)OCO4)no2)CC1 | inactive
OCn1ncn(-c2ccccc2)c1=S | inactive
CCN(CC)/C(N)=N/c1nc(C)cc(C)n1 | inactive

Structure (SMILES) | inhibition
Cc1cc(C)c2nc(/N=C(\N)NC(=O)c3ccccc3)nc(C)c2c1 | inactive
COc1ccc(OC)c(NC(=O)CSc2nnc3ccc(-c4ccncc4)nn23)c1 | inactive
O=C(NCc1ccccc1)N[C@@H](Cc1c[nH]c2ccccc12)C(=O)O | inactive
O=c1ccn(CCc2c[nH]c3ccccc23)c2c1CCCC2 | inactive
CN(C)C(=O)CC12CC3CC(C1)CC(CC(=O)N(C)C)(C3)C2 | inactive
CCOC(=O)C1CCCN(C/C(O)=C(\C#N)c2nc(-c3ccccc3)cs2)C1 (stereo unspecified) | inactive
O=C(Cn1[nH]c(=O)c2ccccc2c1=O)Nc1ccc(-c2nnc3n2CCCCC3)cc1 | inactive
Cc1cc(Cl)ccc1OCC(=O)Nc1nc(-c2cccnc2)cs1 | inactive
O=C1C2C3C=CC(CC3)C2C(=O)N1/N=C/c1ccc(O)cc1 (stereo unspecified) | inactive
Cc1cccc(NC(=O)c2sc3nc(-c4ccccc4)cn3c2C)n1 | inactive
O=C(Nc1ccc(N2CCOCC2)c(Cl)c1)c1ccc(-n2cnnc2)cc1 | inactive
CCOC(=O)C1=C(C)NC(=O)NC1c1ccc(NC(C)=O)cc1 (stereo unspecified) | inactive
CSC1=NC2(C)CCCCC2C12C=CC(=O)C=C2 (stereo unspecified) | inactive
Nc1cncc(C(=O)O)c1 | inactive
CC1CCCC(NC(=O)COC(=O)CCSc2ccccc2)C1C (stereo unspecified) | inactive
Cc1cccc(NC(=O)CSc2nc3c([nH]c4ccccc43)c(=O)n2C)c1 | inactive
CC(C)OCCCn1c(=S)[nH]c2cc3c(cc2c1=O)OCO3 | inactive
CCS(=O)(=O)N1CCC(C(=O)NCc2cc(OC)ccc2OC)CC1 | inactive
CC(C)c1ccc(N(C(=O)C(F)(F)F)C(C(=O)NC2CCCCC2)c2ccncc2)cc1 (stereo unspecified) | inactive

Structure (SMILES) | inhibition
COc1ccc(NC(=O)CCNS(=O)(=O)c2cccc3nonc23)cc1 | inactive
COc1ccc(N2CCN(c3cc(C)c4ccc(O)cc4n3)CC2)cc1 | inactive
N=c1ccccn1CC(O)COc1ccccc1 (stereo unspecified) | inactive
CSc1nc2cc(Oc3cccc(Cl)c3Cl)c(Cl)cc2[nH]1 | inactive
Clc1ccc2nc(N3CCCCC3)[nH]c2c1 | inactive
CC(=O)c1c(C)[nH]c(C(=O)CSc2nnc(-c3ccc(Cl)cc3)n2CC2CCCO2)c1C (stereo unspecified) | inactive
O=C(NC(O)C(=O)c1ccccc1)c1ccc(F)cc1 (stereo unspecified) | inactive
Clc1ccc2c(c1)c1cc(Cl)ccc1n2CN1CCOCC1 | inactive
CC(C)C(NC(=O)c1ccc(Cl)cc1)C(=O)NCC1CCCO1 (stereo unspecified) | inactive
CC(=O)N(CCC1(c2ccc(C)cc2)CCOC(C(C)C)C1)Cc1ccco1 (stereo unspecified) | inactive
c1cc(N2CCCC2)ccc1C(c1nnnn1C1CCCCC1)N1CCOCC1 (stereo unspecified) | inactive
O=C(NC(=S)Nc1ccc(S(=O)(=O)Nc2nccs2)cc1)c1cccnc1 | inactive
COc1nccnc1NS(=O)(=O)c1ccc(NC(=S)NC(=O)c2cccnc2)cc1 | inactive
C=C(C)COc1ccc2c(C)c(CCC(=O)NC3CC3)c(=O)oc2c1 | inactive
O=C(c1ccccc1)N1CCN(c2ccc([N+](=O)[O-])c(NCc3ccco3)c2)CC1 | inactive
O=C1C(Cl)=C(NCc2cccnc2)C(=O)c2ccccc21 | inactive
CCCC(=O)Nc1c2c(nn1-c1ccc(C)cc1C)CSC2 | inactive
NC(N)=NC(N)=Nc1cccc2ccccc12 | inactive
